From PubChem BioAssay

Target: Torsin-1A-interacting protein 1 (Homo sapiens) (UniProt Q5JTV8)
Assay: LAP1 binders from COS7 cell lysate, primary screen, small-molecule microarray, 635/667 nm fluorescence (AID 1116)
Conditions: COS7-hLAP1 lysate binding, 635 nm fluorescence, higher = more signal

Sequence of Torsin-1A-interacting protein 1 (Homo sapiens) (Q5JTV8 whole entry, looked up): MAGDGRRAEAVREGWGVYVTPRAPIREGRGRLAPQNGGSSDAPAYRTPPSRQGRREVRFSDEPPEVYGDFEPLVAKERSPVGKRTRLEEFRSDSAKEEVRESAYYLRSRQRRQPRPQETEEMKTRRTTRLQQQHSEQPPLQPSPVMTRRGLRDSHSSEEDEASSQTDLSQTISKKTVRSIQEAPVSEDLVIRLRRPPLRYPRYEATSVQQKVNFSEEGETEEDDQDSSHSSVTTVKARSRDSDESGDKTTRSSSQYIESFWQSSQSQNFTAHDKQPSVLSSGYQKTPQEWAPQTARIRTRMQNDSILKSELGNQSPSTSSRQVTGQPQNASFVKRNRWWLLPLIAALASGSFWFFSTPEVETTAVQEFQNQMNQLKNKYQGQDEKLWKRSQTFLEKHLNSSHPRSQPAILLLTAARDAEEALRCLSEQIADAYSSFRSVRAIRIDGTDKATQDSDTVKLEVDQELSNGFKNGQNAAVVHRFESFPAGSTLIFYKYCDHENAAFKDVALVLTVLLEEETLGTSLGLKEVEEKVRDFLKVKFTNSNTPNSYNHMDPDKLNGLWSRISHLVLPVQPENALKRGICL

| Compound | composite z-score |
| --- | --- |
| COC(=O)c1c(CC[C@@H](CO)NC(=O)N[C@@H](Cc2ccccc2)Cn2cc(C3(O)CCCCC3)nn2)oc(C(C)=O)c1C(=O)OC | 0.639 |
| Cc1ccc(S[C@]2(C(=O)NCc3ccccc3)CC(=O)N(Cc3ccccc3Cl)[C@@H]2c2ccc(CO)cc2I)cc1 | 0.0931 |
| COCCOC(=O)N1C(=O)[C@@]2(c3cc(C#Cc4ccc(OC)cc4)ccc31)[C@H](C(=O)N1CCN(c3ncccn3)CC1)[C@H]1C(=O)O[C@H](c3ccccc3)[C@H](c3ccccc3)N1[C@@H]2c1ccc(O)cc1 | 0.135 |
| CC(C)(C)OC(=O)CC[C@@]1(C(=O)NCCN2CCOCC2)N=C(c2ccc(OCCCO)cc2)O[C@@H]1c1ccccc1 | 0.414 |
| COCCOC(=O)N1C(=O)[C@@]2(c3cc(C#CC4(O)CCCCCC4)ccc31)[C@H](C(=O)N1CCCCCCC1)[C@H]1C(=O)O[C@H](c3ccccc3)[C@H](c3ccccc3)N1[C@@H]2c1ccccc1OCCO | 1.62 |
| CC(C)c1ccc(NN2C(C(O)c3c(F)cccc3Cl)C=CC3C(=O)N(c4ccccc4)C(=O)C32)cc1 (stereo unspecified) | 0.47 |
| O=C1OCC=C[C@H]2OC34C=CCN(c5ccc6ccccc6c5)C(=O)[C@H]3N(CCCO)C(=O)[C@@H]4[C@@H]12 (stereo partly specified) | 0.208 |
| CCCCC(CC)C(O)C1C=CC2C(=O)N(c3ccccc3)C(=O)C2N1Nc1ccccc1 (stereo unspecified) | 0.886 |
| O=C1C=CC(=O)[C@@H]2CC(COc3ccccc3)=C3[C@@H](CCc4ccccc4)OB(O)C[C@@H]3[C@H]12 | 0.0342 |
| NC(=O)NCC#Cc1ccc2c(c1)[C@]1(C(=O)N2)[C@H](C(=O)NC[C@H](O)c2ccccc2)[C@H]2C(=O)O[C@H](c3ccccc3)[C@H](c3ccccc3)N2[C@@H]1c1ccc(O)cc1 | 1.45 |
| COC(=O)[C@@]1(Cc2ccccc2)[C@H]2c3cc(C(=O)N(C)C)n(Cc4c(-c5ccccc5)noc4C)c3C[C@H]2CN1C(=O)c1ccccc1 | 1.68 |
| [N-]=[N+]=Nc1ccccc1[C@H]1OC(c2ccc(OCCCO)cc2)=N[C@@]1(CCS(=O)(=O)c1ccccc1)C(=O)O | 2 |
| COCCCNC(=O)[C@@]1(C)c2ccccc2C(=O)N(Cc2cc(C(F)(F)F)cc(C(F)(F)F)c2)[C@H]1c1ccc(CO)cc1 | -0.235 |
| CC(C)(C)N1CC=CC23O[C@@H]4C=CCOC(=O)[C@@H]4[C@H]2C(=O)N(CCCCCO)[C@@H]3C1=O (stereo partly specified) | 2.1 |
| CC(C)N1C(=O)c2ccccc2[C@@H](C(=O)NCCCN(C)C)[C@@H]1c1ccc(CO)cc1 | 0.64 |
| COc1ccc(C(=O)Nc2cccc(CN3C(=O)[C@]4(O[C@H](CC(=O)N5CCC[C@H]5CO)[C@@H]([Si](C)(C)c5ccc(OC)cc5)[C@@H]4C)c4ccccc43)c2)cc1 | 1.06 |
| O=C(CS)NCCCCCCNC(=O)[C@@H]1C[C@@H]2C(=O)N3CCC[C@H]3C(=O)N2[C@@H]1c1ccc(O)cc1 | 1.35 |
| C=C[C@@H](COC(C)=O)N(Cc1ccccc1[N+](=O)[O-])S(=O)(=O)c1ccc(Br)cc1 | 0.954 |

| Compound | composite z-score |
| --- | --- |
| COc1cc2c(cc1O)C(C)N(Cc1cccc(OC(F)(F)F)c1)CC2 (stereo unspecified) | 1.67 |
| CC(C)N1C(=O)C[C@@](C(=O)NCc2ccccc2)(c2ccc([N+](=O)[O-])cc2)[C@H]1c1ccc(CO)cc1 | 1.99 |
| CCCN1C(=O)[C@]2(COC(c3ccc(OCCCO)cc3)=N2)Cc2ccccc21 | 0.39 |
| COC(=O)C(CC#Cc1ccc2c(c1)[C@]1(C(=O)N2)[C@H](c2ccc(OCCO)cc2)N2[C@H](c3ccccc3)[C@H](c3ccccc3)OC(=O)[C@H]2[C@@H]1C(=O)NC[C@H](O)c1ccccc1)C(=O)OC | -0.585 |
| O=C1C2C=CC(C(O)c3ccc(B(O)O)cc3)N(Nc3ccccc3)C2C(=O)N1c1ccccc1 (stereo unspecified) | 0.949 |
| O=C1O[C@H](c2ccccc2)[C@H](c2ccccc2)N2[C@H]1[C@@H](C(=O)NC[C@H](O)c1ccccc1)[C@]1(C(=O)Nc3ccc(C#CCCO)cc31)[C@H]2c1ccc(O)cc1 | 0.0234 |
| O=C1O[C@@H](c2ccccc2)[C@@H](c2ccccc2)N2[C@@H](c3ccc(O)cc3)[C@]3(C(=O)Nc4ccc(C#CC5=CCCCC5)cc43)[C@@H](C(=O)O)[C@H]12 | 1.55 |
| CCOC(=O)C1=CCC(c2ccc(C#N)cc2)N(S(=O)(=O)c2ccc(C)cc2)C1 (stereo unspecified) | 0.479 |
| CCN(CC)c1ccc(N2CC=CC34O[C@@H]5C=CCCOC(=O)C5[C@H]3C(=O)N(CCCCCO)[C@@H]4C2=O)cc1 (stereo partly specified) | 1.04 |
| COc1c(C)cc(-c2cc3c(c(-c4ccc(Oc5ccccc5)cc4)n2)[Si](C(C)C)(C(C)C)OC3)cc1C | -0.0839 |
| CCOC(=O)C[C@H]1[C@H](OC(=O)c2ccc(-c3ccccc3)cc2)[C@@H](NC(=O)c2ccc3ccccc3c2)c2cc(OCCCO)ccc2N1C(=O)Cc1ccc(OC)cc1 | 0.15 |
| CC(C)C(=C=CC[C@@H](O)c1ccccc1OCCO)C[C@@H](O)c1ccccn1 | -0.221 |
| CN(C)C(=O)[C@@]1(CCC(=O)OC(C)(C)C)N=C(c2ccc(OCCCO)cc2)O[C@H]1c1ccccc1 | 1.41 |
| C=CCN1C(=O)[C@]2(O[C@H](CCO)[C@@H]([Si](C)(C)c3ccc(OC)cc3)[C@@H]2C)c2cc(NC(=O)[C@H](C)O)ccc21 | 0.925 |
| Cc1ccc(S[C@]2(C(=O)NCCN3CCOCC3)CC(=O)N(Cc3cc(C(F)(F)F)cc(C(F)(F)F)c3)[C@@H]2c2ccc(CO)cc2I)cc1 | -0.604 |
| CCOC(=O)C[C@H]1[C@H](OC(=O)c2ccc(C(=O)c3ccccc3)cc2)[C@@H](NC(=O)C2CCCCC2)c2cc(OCCCO)ccc2N1C(=O)c1ccccc1 | 0.512 |
| CC(C)(C)N1CC=CC23O[C@@H]4/C=C\CCCOC(=O)C4[C@H]2C(=O)N(CCO)[C@@H]3C1=O (stereo partly specified) | -0.231 |
| CC1CC/C=C\[C@H]2OC34C=CCN(Cc5ccccc5)C(=O)[C@H]3N(CCCCCO)C(=O)[C@@H]4C2C(=O)O1 (stereo partly specified) | 1.04 |
